Experimental data as given in PubChem BioAssay (Tox21).
Calls of active or inactive are those of the source. Entries that show only a call come without a potency. Unless noted, calls follow the shape of the dose curve; as a rule, active = well fitted curve in the direction sought with a large enough effect in the repeat runs; inconclusive = weak or mixed curves; inactive = no such curve, though single readings can be large; an effect the other way counts as inactive or inconclusive.

Tests used:
[1] = qHTS assay for identifying genotoxic compounds that show differential cytotoxicity against isogenic chicken DT40 cell lines with known DNA damage response pathways - wild type cell line (AID 743012); also: nearly all actives have a fitted effect of over 60% in size; also: potency is read from the fitted curve at half-maximal effect
Summary of the method: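 Wild-type DT40 cells (300/well) exposed to compounds for 40 hours at 37 C/5% CO2. Viability read by CellTiter-Glo luminescence after 30 min at room temperature.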

[2] = qHTS assay for identifying genotoxic compounds that show differential cytotoxicity against isogenic chicken DT40 cell lines with known DNA damage response pathways - Rad54/Ku70 mutant cell line (AID 743015); also: nearly all actives have a fitted effect of over 60% in size; also: potency is read from the fitted curve at half-maximal effect
[3] = target: Androgen receptor (Homo sapiens) (UniProt P10275); test: qHTS assay to identify small molecule antagonists of the androgen receptor (AR) signaling pathway (AID 743035; active = well fitted inhibition curve with a large enough effect in the signal ratio in the repeat runs, not every such curve was filed as active; inconclusive = weak or mixed curves, or effect the other way; inactive = no such curve, though single readings can be large or run the other way; the % refers to the signal ratio; also: potency is read from the fitted curve at half-maximal effect)
Chain of Androgen receptor (Homo sapiens) (P10275 whole entry, looked up): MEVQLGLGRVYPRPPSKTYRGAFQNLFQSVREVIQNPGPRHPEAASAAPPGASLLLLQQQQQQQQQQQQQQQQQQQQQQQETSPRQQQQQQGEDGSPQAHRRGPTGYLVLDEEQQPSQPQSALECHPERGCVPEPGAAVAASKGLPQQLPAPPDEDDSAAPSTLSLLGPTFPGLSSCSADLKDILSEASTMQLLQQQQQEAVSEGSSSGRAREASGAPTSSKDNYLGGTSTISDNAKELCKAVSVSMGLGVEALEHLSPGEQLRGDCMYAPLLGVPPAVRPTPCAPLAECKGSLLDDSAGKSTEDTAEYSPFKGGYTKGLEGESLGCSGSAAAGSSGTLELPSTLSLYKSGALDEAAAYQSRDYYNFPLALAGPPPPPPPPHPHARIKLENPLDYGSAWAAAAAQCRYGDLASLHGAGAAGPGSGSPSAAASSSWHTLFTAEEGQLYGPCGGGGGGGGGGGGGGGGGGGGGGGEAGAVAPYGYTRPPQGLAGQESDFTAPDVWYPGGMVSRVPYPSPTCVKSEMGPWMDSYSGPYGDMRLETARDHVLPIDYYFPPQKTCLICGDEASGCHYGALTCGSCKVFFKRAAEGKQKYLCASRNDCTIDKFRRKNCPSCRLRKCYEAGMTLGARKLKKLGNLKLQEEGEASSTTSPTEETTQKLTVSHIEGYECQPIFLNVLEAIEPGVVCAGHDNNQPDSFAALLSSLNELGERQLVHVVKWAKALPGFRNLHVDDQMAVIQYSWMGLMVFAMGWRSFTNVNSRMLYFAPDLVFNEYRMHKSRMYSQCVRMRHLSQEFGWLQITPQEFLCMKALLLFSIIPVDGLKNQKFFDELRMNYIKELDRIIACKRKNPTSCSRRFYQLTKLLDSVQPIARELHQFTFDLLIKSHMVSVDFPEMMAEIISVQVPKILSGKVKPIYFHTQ
Summary of the method: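 HEK293 cells stably carrying UAS-beta-lactamase reporter, 2,000/well, given compounds plus R1881 agonist and incubated 16 h at 37C. LiveBLAzer B/G FRET substrate then added for 2 h at room temperature before fluorescence reading.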

[4] = target: Androgen receptor (Homo sapiens) (UniProt P10275); test: qHTS assay to identify small molecule agonists of the androgen receptor (AR) signaling pathway (AID 743036; active = well fitted activation curve with a large enough effect in the signal ratio in the repeat runs, with a control signal flat, not every such curve was filed as active; inconclusive = weak or mixed curves, or effect the other way; inactive = no such curve, though single readings can be large or run the other way; the % refers to the signal ratio; also: potency is read from the fitted curve at half-maximal effect)
Summary of the method: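 Quantitative HTS of the Tox21 10K library in HEK293 cells bearing a stably integrated UAS-controlled beta-lactamase reporter. Compound exposure lasted 16 h at 37C. Reporter activity was detected by FRET substrate fluorescence after 2 h at room temperature.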

[5] = target: Androgen receptor (Homo sapiens) (UniProt P10275); test: qHTS assay to identify small molecule agonists of the androgen receptor (AR) signaling pathway using the MDA cell line (AID 743040; also: nearly all actives have a fitted effect of over 20% in size)
Summary of the method: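 Cells plated, 5 h at 37C/0% CO2; compound or DMSO pinned; 16 h at 37C; ONE-Glo added; luminescence measured after 30 min at room temperature. Reporter line: MDA-kb2 with MMTV-luciferase responsive to AR and GR.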

[6] = qHTS assay to identify small molecule antagonists of the androgen receptor (AR) signaling pathway using the MDA cell line - cell viability counter screen (AID 743041; also: nearly all actives have a fitted effect of over 45% in size)
Summary of the method: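 Cells were plated at 3,000 per well and left 5 h. Compounds in DMSO were then pinned in, followed by R1881. After 16 h at 37C, CellTiter-Fluor fluorescence gave viability.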

[7] = qHTS assay to identify small molecule antagonists of the thyroid receptor (TR) signaling pathway (AID 743065); also: nearly all actives have a fitted effect of over 55% in size; also: potency is read from the fitted curve at half-maximal effect
Summary of the method: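 Antagonism measured as loss of luciferase signal in GH3 cells stably carrying a TRE-luciferase reporter, co-treated with compound and T3 (1 nM final) for 23.5 h at 37 C. Viability was read in the same well by CellTiter-Fluor.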

[8] = qHTS assay to identify small molecule antagonists of the estrogen receptor alpha (ER-alpha) signaling pathway - cell viability counter screen (AID 743074; calls by dose curve;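 also: HEK293 cells carrying ER-alpha-UAS-bla reporter stimulated with 17beta-estradiol; nearly all actives have a fitted effect of over 45% in size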; also: potency is read from the fitted curve at half-maximal effect)
Aromatase (Homo sapiens) = Aromatase (Homo sapiens) (UniProt P11511); test: qHTS assay to identify aromatase inhibitors (AID 743083); also: nearly all actives have a fitted effect of over 55% in size; also: potency is read from the fitted curve at half-maximal effect
Chain of Aromatase (Homo sapiens) (P11511 whole entry, looked up): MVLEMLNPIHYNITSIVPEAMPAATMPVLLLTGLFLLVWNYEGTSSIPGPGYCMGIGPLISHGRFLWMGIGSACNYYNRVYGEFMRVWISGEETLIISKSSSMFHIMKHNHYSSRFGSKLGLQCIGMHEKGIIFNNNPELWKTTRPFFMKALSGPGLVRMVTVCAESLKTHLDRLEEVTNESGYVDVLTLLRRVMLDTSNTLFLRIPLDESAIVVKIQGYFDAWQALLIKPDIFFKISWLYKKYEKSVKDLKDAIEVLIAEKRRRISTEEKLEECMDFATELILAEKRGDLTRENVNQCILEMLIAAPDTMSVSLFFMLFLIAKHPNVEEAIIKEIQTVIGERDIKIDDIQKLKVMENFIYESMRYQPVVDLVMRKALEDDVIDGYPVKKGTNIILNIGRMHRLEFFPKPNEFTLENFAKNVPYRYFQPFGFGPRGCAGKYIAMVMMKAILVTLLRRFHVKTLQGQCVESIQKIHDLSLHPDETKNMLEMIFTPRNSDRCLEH

[9] = target: Androgen receptor (Homo sapiens) (UniProt P10275); test: qHTS assay to identify small molecule antagonists of the androgen receptor (AR) signaling pathway using the MDA cell line (AID 743042; also: potency is read from the fitted curve at half-maximal effect; nearly all actives have a fitted effect of over 55% in size)
Summary of the method: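 Antagonist mode: compounds plus R1881 agonist added to MDA-kb2 AR-luc cells, incubated 16 h at 37C. Luciferase reporter luminescence quantified, with multiplexed CellTiter-Fluor readout for cell viability.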

[10] = qHTS assay to identify small molecule antagonists of the thyroid receptor (TR) signaling pathway - cell viability counter screen (AID 743064); also: nearly all actives have a fitted effect of over 50% in size; also: potency is read from the fitted curve at half-maximal effect
Summary of the method: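 Rat GH3 pituitary tumor cells stably expressing two TR response elements driving luciferase were plated, rested 4 h, then dosed with library compounds and T3 (1 nM final). After 23.5 h at 37 °C, CellTiter-Fluor was added for 30 min and fluorescence recorded.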

[11] = target: Estrogen receptor (Homo sapiens) (UniProt P03372); test: qHTS assay to identify small molecule antagonists of the estrogen receptor alpha (ER-alpha) signaling pathway (AID 743069; active = well fitted curve in the direction sought with a large enough effect in the signal ratio in the repeat runs, not every such curve was filed as active; inconclusive = weak or mixed curves, or effect the other way; inactive = no such curve, though single readings can be large or run the other way; the % refers to the signal ratio; also: potency is read from the fitted curve at half-maximal effect)
Chain of Estrogen receptor (Homo sapiens) (P03372 whole entry, looked up): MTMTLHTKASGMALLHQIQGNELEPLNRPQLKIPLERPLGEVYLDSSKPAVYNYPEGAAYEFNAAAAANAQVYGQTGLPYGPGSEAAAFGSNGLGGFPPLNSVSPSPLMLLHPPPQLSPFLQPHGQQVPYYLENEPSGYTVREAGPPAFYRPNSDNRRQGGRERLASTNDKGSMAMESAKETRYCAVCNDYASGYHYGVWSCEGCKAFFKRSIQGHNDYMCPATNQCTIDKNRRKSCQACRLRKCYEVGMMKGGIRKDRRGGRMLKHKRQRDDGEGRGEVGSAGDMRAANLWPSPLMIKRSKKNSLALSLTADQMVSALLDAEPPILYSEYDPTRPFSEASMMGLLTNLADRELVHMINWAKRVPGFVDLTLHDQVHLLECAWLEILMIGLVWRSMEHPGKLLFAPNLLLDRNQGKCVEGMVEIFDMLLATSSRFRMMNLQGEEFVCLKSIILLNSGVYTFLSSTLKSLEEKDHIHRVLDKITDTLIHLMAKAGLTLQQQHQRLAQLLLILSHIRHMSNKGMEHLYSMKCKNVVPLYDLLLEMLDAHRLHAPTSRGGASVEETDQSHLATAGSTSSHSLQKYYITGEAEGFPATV
Summary of the method: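 ER-alpha-UAS-bla GripTite HEK293 line; 2% charcoal-stripped FBS overnight; plated, 4 hr 37C/5% CO2; cpd in DMSO + 17beta-estradiol, 18 hr 37C; LiveBLAzer B/G FRET substrate 2 hr RT; fluorescence intensity.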

[12] = target: Estrogen receptor (Homo sapiens) (UniProt P03372); test: qHTS assay to identify small molecule agonists of the estrogen receptor alpha (ER-alpha) signaling pathway (AID 743075; calls by dose curve;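 also: HEK293 GripTite cells with ER-alpha and UAS-driven beta-lactamase reporter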)
[13] = qHTS assay to identify small molecule antagonists of the estrogen receptor alpha (ER-alpha) signaling pathway using the BG1 cell line (AID 743080; calls by dose curve;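 also: BG1 cells stimulated with 17beta-estradiol alongside compound; nearly all actives have a fitted effect of over 25% in size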; also: potency is read from the fitted curve at half-maximal effect)
Summary of the method: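 BG1Luc4E2, endogenous ER-alpha, 4xERE-luc; 5 d charcoal-stripped FBS, phenol red free; 24 h plating; cpd + 17beta-estradiol 21.5 h, 37 C/5% CO2; CellTiter-Fluor viability 30 min, then ONE-Glo luciferase 30 min RT.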

[14] = qHTS assay to identify small molecule antagonists of the estrogen receptor alpha (ER-alpha) signaling pathway using the BG1 cell line - cell viability counter screen (AID 743081);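 also: compound given together with 17beta-estradiol as the ER stimulus; series mostly up to about 70 µM; nearly all actives have a fitted effect of over 45% in size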
[15] = qHTS assay to identify small molecule antagonists of the androgen receptor (AR) signaling pathway - cell viability counter screen (AID 743033; also: nearly all actives have a fitted effect of over 45% in size)
[16] = system: thyroid hormone receptor (rat, GH3 cells); test: qHTS assay to identify small molecule agonists of the thyroid receptor (TR) signaling pathway (AID 743066; calls by dose curve)
[17] = target: Estrogen receptor (Homo sapiens) (UniProt P03372); test: qHTS assay to identify small molecule agonists of the estrogen receptor alpha (ER-alpha) signaling pathway using the BG1 cell line (AID 743079); also: nearly all actives have a fitted effect of over 20% in size
[18] = qHTS assay for identifying genotoxic compounds that show differential cytotoxicity against isogenic chicken DT40 cell lines with known DNA damage response pathways - Rev3 mutant cell line (AID 743014); also: nearly all actives have a fitted effect of over 55% in size; also: potency is read from the fitted curve at half-maximal effect

| SMILES | Potency [1] | Potency [2] | Potency [3] | Potency [4] | Potency [5] | Potency [6] | Potency [7] | Potency [8] | Potency (Aromatase (Homo sapiens)) | Potency [9] | Potency [10] | Potency [11] | Potency [12] | Potency [13] | Potency [14] | Potency [15] | Potency [16] | Potency [17] | Potency [18] |
| --- | --- | --- | --- | --- | --- | --- | --- | --- | --- | --- | --- | --- | --- | --- | --- | --- | --- | --- | --- |
| COc1cc(NS(C)(=O)=O)ccc1Nc1c2ccccc2nc2ccccc12 | 0.0596 µM (active) | 0.0084 µM (active) | 0.601 µM (active) | 10.7 µM (active) | inactive | inactive | 0.596 µM (active) | inactive | 26.6 µM (active) | – | – | – | – | – | – | – | – | – | – |
| C=CCc1cc(S(=O)(=O)c2ccc(O)c(CC=C)c2)ccc1O | 30.6 µM (active) | 54.5 µM (active) | 38.9 µM (active) | inactive | inactive | – | 24.3 µM (active) | inactive | 54.5 µM (active) | 61.1 µM (active) | 61.1 µM (active) | 34.7 µM [inconclusive] (active) | inactive | 61.1 µM (active) | inactive | – | – | – | – |
| CC(C)CCC[C@@H](C)[C@H]1CC[C@H]2[C@@H]3CC[C@@H]4C[C@H](O)CC[C@]4(C)[C@H]3CC[C@]12C | inactive | inactive | – | – | – | inactive | – | inactive | inactive | – | – | inactive | inactive | inactive | inactive | inactive | inactive | inactive | – |
| NCCCC(=O)O | inactive | inactive | – | – | – | inactive | inactive | inactive | inactive | – | inactive | inactive | inactive | inactive | inactive | inactive | inactive | inactive | – |
| O=C(CCCN1CCN2CCCC2C1)c1ccc(F)cc1 (stereo not drawn) | 11.9 µM (active) | 8.41 µM (active) | – | – | – | inactive | inactive | inactive | inactive | – | inactive | inactive | inactive | inactive | inactive | inactive | inactive | inactive | – |
| CN1CCN(CCCN2c3ccccc3Sc3ccc(C(F)(F)F)cc32)CC1 | 5.31 µM (active) | 5.31 µM (active) | – | – | – | – | – | – | 26.6 µM (active) | – | 10.6 µM (active) | – | – | – | inactive | – | inactive | – | 2.11 µM (active) |
| CN1CCN(c2ccccc2/C=C2\SCCN(c3ccc(Cl)c(Cl)c3)C2=O)CC1 | 4.33 µM (active) | 5.45 µM (active) | – | – | – | – | – | 43.6 µM (active) | inactive | – | – | – | inactive | – | – | – | – | – | 2.73 µM (active) |
| CC/C=C\C/C=C\C/C=C\C/C=C\C/C=C\CCCC(=O)O | – | inactive | – | – | – | inactive | – | inactive | inactive | – | inactive | inactive | inactive | inactive | inactive | inactive | inactive | inactive | inactive |
| CCCCCCCC1CCC(=O)O1 (stereo not drawn) | – | – | – | – | – | – | inactive | – | – | – | – | – | – | – | – | – | inactive | – | – |
| O=C1CCCCCCCCCCCCCC1 | inactive | – | – | – | – | inactive | – | inactive | – | – | – | inactive | inactive | inactive | inactive | inactive | inactive | inactive | – |
| CC1(C)S[C@@H]2[C@H](N3C(=O)C(c4ccccc4)NC3(C)C)C(=O)N2[C@H]1C(=O)O (stereo partly drawn) | inactive | inactive | – | – | – | inactive | inactive | inactive | inactive | – | inactive | inactive | inactive | inactive | inactive | inactive | inactive | inactive | – |
| c1ccc2occc2c1 | – | – | – | – | – | inactive | inactive | – | 68.6 µM (active) | – | – | inactive | inactive | inactive | inactive | – | inactive | inactive | – |
| CC1=C(/C=C/C(C)=C/C=C/C(C)=C\C(=O)O)C(C)(C)CCC1 | 61.3 µM (active) | 68.8 µM (active) | – | – | – | inactive | – | – | inactive | – | – | – | – | 0.244 µM (active) | – | – | – | – | 61.3 µM (active) |
| COc1ccc2ccccc2c1 | – | – | – | – | – | – | inactive | – | inactive | – | – | – | – | – | – | – | inactive | – | – |
| N[C@H](CO)C(=O)O | inactive | inactive | – | – | – | inactive | inactive | inactive | inactive | – | inactive | – | – | – | inactive | inactive | inactive | – | – |
| Cc1cnc(C(=O)O)c[n+]1[O-] | inactive | inactive | – | – | – | inactive | – | inactive | inactive | – | inactive | inactive | inactive | inactive | inactive | – | inactive | inactive | inactive |
| CNCCC=C1c2ccccc2CCc2ccccc21 | 6.68 µM (active) | 11.9 µM (active) | – | – | – | – | 10.6 µM (active) | – | – | – | – | – | inactive | inactive | inactive | – | – | inactive | 11.9 µM (active) |
| CO/N=C(\C(=O)N[C@@H]1C(=O)N2C(C(=O)O)=C(CSc3nc(C)c(CC(=O)O)s3)CS[C@H]12)c1csc(N)n1 | inactive | inactive | – | – | – | inactive | inactive | inactive | inactive | – | inactive | inactive | inactive | inactive | inactive | inactive | inactive | inactive | – |
